In PubChem BioAssay:
Calls of active or inactive are those of the source.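 Rule for the calls, unless noted: active = inhibition of the reporter signal at or above 50%; inactive = inhibition below 50%.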

Columns and labels:
[1] = inhibitors of TNFa-induced NFkB p65 translocation, primary screen, imaging, HUVEC, MLSMR starter and 10KST1 sets (AID 438;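 active = inhibition above 20% together with a positive visual image hit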;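 note: compound added about 3h40 before a 20 min TNFalpha stimulation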;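 for inhibition: signal is the nuclear over cytoplasmic p65 intensity ratio per well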); conditions: HUVEC TNFa-induced p65 nuclear translocation; cell count: measured here: nuclei count (cytotoxicity indicator), at 2.08 µM; inhibition: at 2 µM, stronger effect = higher value, 0% TNFa-plus-vehicle, 100% no-TNFa wells
[2] = reduction of polyQ htt aggregates in cells – imaging, exon1htt(103Q)mCFP cells, high-content imaging, primary screen (AID 483;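 active = visual image review flags a hit and inhibition of aggregation exceeds 20%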;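 note: compound exposure lasted 3 days before fixation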;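 for nuclei count: percent of the per-plate median nuclei count of sample wells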); conditions: exon1htt(103Q)mCFP cell line, aggregate imaging, at 2 µM; inhibition of aggregation: stronger effect = higher value; nuclei count: measured here: cell count, toxicity
[3] = endothelial E-selectin expression blockers – imaging, HUVEC, immunofluorescence, MLSMR starter and 10KST1 sets, primary screen (AID 487;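 active = visually confirmed hit in the image check and inhibition above 20%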;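 for inhibition: signal is fraction of cell area covered by stained E-selectin grains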;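 for nuclei count: 100% = median nuclei count of all wells on the same plate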); conditions: HUVEC TNFalpha-induced E-selectin immunofluorescence imaging, at 2 µM; inhibition: stronger effect = higher value; nuclei count: measured here: cell number, toxicity
[4] = molecular target: Voltage-gated potassium channel subunit beta-2 (Rattus norvegicus) (UniProt P62483); experiment: inhibitors of rat Kvbeta2 reductase activity – biochemical, NADPH fluorescence, primary screen (AID 622;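 active = fluorescence slope higher than the sample average by over 3 SD, cut at about -0.22 in these data, passing the limit was not always enough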;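 note: slope of raw intensity against log time taken from 70 to 1610 s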); conditions: recombinant KvBeta, 4-cyanobenzaldehyde reduction, at 10 µM, stronger effect = higher value
[5] = molecular target: Voltage-gated potassium channel subunit beta-2 (Rattus norvegicus) (UniProt P62483); experiment: enhancers of rat Kvbeta2 NADPH turnover – biochemical, NADPH fluorescence, primary screen (AID 623;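 active = NADPH fluorescence slope more negative than the mean of all samples by about 3 SD, 99.7% confidence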;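 note: fluorescence intensity change per second fitted from 20 to 320 s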); conditions: Recombinant KvBeta, NADPH fluorescence decrease slope, 10 min; at 10 µM; stronger effect = lower value
[6] = molecular target: Alpha-2C adrenergic receptor (Homo sapiens) (UniProt P18825); experiment: compounds altering alpha2C-coupled GIRK flux – cell-based, HEK293 alpha2C/GIRK1/2, thallium flux, primary screen (AID 624;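 active = fluorescence slope after compound addition differing from the mean of all screened samples at 99.7% confidence, in either direction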;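 note: slope of fluorescence ratio to pre-addition baseline per second over 15 to 24 s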); conditions: thallium flux BTC fluorescence, at 10 µM, actives lie on both sides
[7] = blockers of RIG-like receptor reporter activation – cell-based, Sendai virus stimulus, luciferase, 10K MLSCN set, TLR/RLR signaling modifier project, primary screen (AID 602276;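 active = inhibition at or above 50% at 10 µM; inactive = inhibition below 50%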;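 note: firefly luciferase from ISG56 promoter only with Renilla not read in this screen; 0% = Sendai virus plus DMSO and 100% = medium plus DMSO without virus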); conditions: HEK293 RL24 IRF3 luciferase reporter, at 10 µM, stronger effect = higher value
[8] = TLR3 IRF3 reporter activation blockers – cell-based, poly I:C stimulus, luciferase, 10K MLSCN set, primary screen (AID 602277); conditions: HEK293-TLR3 RL24 IRF3 luciferase reporter, at 10 µM, stronger effect = higher value

Voltage-gated potassium channel subunit beta-2 (Rattus norvegicus), sequence (P62483 whole entry, looked up): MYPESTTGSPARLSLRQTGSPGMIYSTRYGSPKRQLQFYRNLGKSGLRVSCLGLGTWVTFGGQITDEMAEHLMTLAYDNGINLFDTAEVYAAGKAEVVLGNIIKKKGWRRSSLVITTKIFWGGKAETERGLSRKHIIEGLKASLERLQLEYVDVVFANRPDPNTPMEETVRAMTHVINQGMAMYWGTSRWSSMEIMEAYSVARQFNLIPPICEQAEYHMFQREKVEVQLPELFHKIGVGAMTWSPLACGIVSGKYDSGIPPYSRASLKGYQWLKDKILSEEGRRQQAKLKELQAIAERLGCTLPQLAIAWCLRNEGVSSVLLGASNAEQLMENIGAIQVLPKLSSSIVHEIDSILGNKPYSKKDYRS
Alpha-2C adrenergic receptor (Homo sapiens), sequence (P18825 whole entry, looked up): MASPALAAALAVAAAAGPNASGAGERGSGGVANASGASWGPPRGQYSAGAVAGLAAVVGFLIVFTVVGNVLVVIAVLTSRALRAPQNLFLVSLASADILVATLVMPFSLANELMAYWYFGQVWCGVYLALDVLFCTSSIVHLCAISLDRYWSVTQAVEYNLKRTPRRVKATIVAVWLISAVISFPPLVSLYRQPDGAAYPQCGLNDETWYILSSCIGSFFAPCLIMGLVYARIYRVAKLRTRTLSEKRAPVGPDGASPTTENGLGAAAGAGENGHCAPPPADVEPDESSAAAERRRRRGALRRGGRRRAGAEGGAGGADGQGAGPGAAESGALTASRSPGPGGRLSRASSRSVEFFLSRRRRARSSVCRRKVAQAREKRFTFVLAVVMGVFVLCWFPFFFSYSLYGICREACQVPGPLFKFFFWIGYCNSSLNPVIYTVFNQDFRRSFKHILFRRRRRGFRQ

Row | SMILES | cell count [1] | inhibition [1] | inhibition of aggregation [2] | nuclei count [2] [%] | inhibition [3] | nuclei count [3] [%] | fluorescence slope [4] | NADPH fluorescence slope [5] | slope [6] | inhibition [7] | inhibition [8]
1 | CCOc1cc(C(=O)N2CCN=C2SC)cc(OCC)c1OCC | 227 | -4.9% (inactive) | -39.5% (inactive) | 109 | -24.8% (inactive) | 108 | -0.595 (inactive) | 4.6e-06 (inactive) | 0.00661 (inactive) | 15.5% (inactive) | 24.3% (inactive)
2 | CCOP(=O)(c1ccc(N(C)C)cc1)C(O)c1ccccc1OC (stereo not drawn) | 728 | -5.5% (inactive) | -2.8% (inactive) | 113 | -31.9% (inactive) | 116 | -0.387 (inactive) | 4.7e-05 (inactive) | 0.00598 (inactive) | 1.78% (inactive) | 10.6% (inactive)
3 | CCCCn1c2c(c3ccccc31)CCc1nonc1-2 | 664 | -4% (inactive) | 8.5% (inactive) | 75.1 | -16.7% (inactive) | 100 | -0.601 (inactive) | 4.9e-06 (inactive) | 0.00755 (inactive) | -16.3% (inactive) | 13.4% (inactive)
4 | CCN(CC)CCOC(=O)c1ccc(NC(=O)COc2cc(=O)n(CC)c3ccccc23)cc1 | 386 | 6.7% (inactive) | -6.9% (inactive) | 108 | -26.7% (inactive) | 117 | -0.514 (inactive) | 4.9e-05 (inactive) | 0.00772 (inactive) | -1.28% (inactive) | -7.01% (inactive)
5 | COc1ccc(NC2c3ncccc3C(=O)N2Cc2ccccc2)c(OC)c1 (stereo not drawn) | 480 | 1.6% (inactive) | -17% (inactive) | 116 | -31.3% (inactive) | 114 | -0.609 (inactive) | -9.3e-06 (inactive) | 0.00393 (inactive) | 7.6% (inactive) | 15.8% (inactive)
6 | COc1ccccc1CC1(C)NC(=O)N(CC(=O)Nc2cc(C)on2)C1=O (stereo not drawn) | 471 | -14.8% (inactive) | 14.1% (inactive) | 88.8 | -28.8% (inactive) | 158 | -0.598 (inactive) | -2.5e-05 (inactive) | 0.006 (inactive) | 9.53% (inactive) | 16.4% (inactive)
7 | O=C(NC1CCCC1)C1CCCN(S(=O)(=O)c2cccc3cccnc23)C1 (stereo not drawn) | 617 | 6.6% (inactive) | 3.4% (inactive) | 107 | -68.3% (inactive) | 132 | -0.594 (inactive) | -3.8e-05 (inactive) | 0.00653 (inactive) | -0.271% (inactive) | 28.5% (inactive)
8 | Cc1cccc(Cc2c(C)nc3nc(SCC(=O)NCc4ccco4)nn3c2C)c1 | 389 | 0.3% (inactive) | 5.8% (inactive) | 85.7 | -79.7% (inactive) | 101 | -0.463 (inactive) | -5.1e-07 (inactive) | 0.00687 (inactive) | 10.8% (inactive) | 27.6% (inactive)
9 | COc1ccc(CNC(=O)c2nnn(Cc3ccc(OC)cc3)c2N)cc1 | 649 | 2.8% (inactive) | -8.9% (inactive) | 84.9 | -6.7% (inactive) | 92.2 | -0.624 (inactive) | -2.4e-05 (inactive) | 0.00639 (inactive) | 12.2% (inactive) | 22.1% (inactive)
10 | CCCC(=O)N1CC(=O)Nc2ccc(C)cc2C1c1ccc(F)cc1 (stereo not drawn) | 698 | -9.1% (inactive) | 7.9% (inactive) | 103 | -21.3% (inactive) | 111 | -0.513 (inactive) | -3e-05 (inactive) | 0.00518 (inactive) | 3.95% (inactive) | 24.9% (inactive)
11 | Nn1c(SCC(=O)Nc2ccc3c(c2)OCO3)nnc1C1CC1 | 363 | 4.8% (inactive) | 0.8% (inactive) | 100 | -16% (inactive) | 111 | -0.574 (inactive) | -5.7e-05 (inactive) | 0.00672 (inactive) | 4.52% (inactive) | 17.1% (inactive)
12 | O=C(CNC(=O)c1ccccc1C(=O)O)c1ccccc1 | 653 | 1.8% (inactive) | 9.6% (inactive) | 105 | -147% (inactive) | 124 | -0.42 (inactive) | 1.4e-05 (inactive) | 0.00616 (inactive) | -17.6% (inactive) | -49% (inactive)
13 | CCOc1ccc(-c2cn(S(=O)(=O)c3cccc4nsnc34)nc2N)cc1 | 316 | -6.1% (inactive) | 8% (inactive) | 107 | -29.1% (inactive) | 66.8 | -0.484 (inactive) | -3.8e-05 (inactive) | 0.00478 (inactive) | 10.6% (inactive) | 28.6% (inactive)
14 | NC(=O)CCS(=O)(=O)CCN1CCCCC1 | 361 | 5.7% (inactive) | 2.7% (inactive) | 89.8 | -14.9% (inactive) | 116 | -0.435 (inactive) | 4.4e-05 (inactive) | 0.0056 (inactive) | 19.5% (inactive) | 23.8% (inactive)
15 | O=C(Nc1cnccn1)c1cccs1 | 655 | -17.2% (inactive) | -13.1% (inactive) | 122 | -34.1% (inactive) | 110 | -0.517 (inactive) | -2.8e-05 (inactive) | 0.00591 (inactive) | 10.2% (inactive) | 12.3% (inactive)
16 | Cc1cccc(OCC(=O)N2CCN(C(=O)Cc3ccccc3)CC2)c1 | 264 | -5.5% (inactive) | 15.8% (inactive) | 85.9 | -34.1% (inactive) | 111 | -0.502 (inactive) | -4.5e-05 (inactive) | 0.00476 (inactive) | 5.28% (inactive) | 16.6% (inactive)
17 | Cc1nnc(SCCn2c(Br)nc3c2c(=O)n(C)c(=O)n3C)s1 | 410 | 3.8% (inactive) | 2% (inactive) | 101 | -12% (inactive) | 109 | -0.374 (inactive) | -1.8e-05 (inactive) | 0.00518 (inactive) | -7.02% (inactive) | -0.072% (inactive)
18 | CCOC(=O)N1CCC(N2C(=O)c3ccccc3C2Nc2cc(Cl)c(OC)cc2OC)CC1 (stereo not drawn) | 761 | -2.3% (inactive) | -25.4% (inactive) | 111 | -35.7% (inactive) | 114 | -0.596 (inactive) | -3.8e-05 (inactive) | 0.0052 (inactive) | -7.31% (inactive) | 4.34% (inactive)
19 | CCOC(=O)c1cc2c(=O)n3ccccc3nc2n(CCCOC)c1=NC(C)=O | 657 | 11.2% (inactive) | 21.5% (inactive) | 94.4 | -33.6% (inactive) | 82.5 | -0.133 (active) | 1.2e-05 (inactive) | 0.00482 (inactive) | 1.75% (inactive) | 9.93% (inactive)
20 | CC(Sc1nc(-c2ccccc2)cc(C(F)(F)F)n1)C(=O)N1CCC(C(N)=O)CC1 (stereo not drawn) | 446 | 7.2% (inactive) | 8.9% (inactive) | 97.1 | -45.8% (inactive) | 126 | -0.455 (inactive) | -8.9e-05 (inactive) | 0.00612 (inactive) | 17.5% (inactive) | 24.5% (inactive)
21 | CN1CCN(C(=O)NC2CCCN2S(=O)(=O)c2ccc(Cl)cc2)CC1 (stereo not drawn) | 528 | -20.6% (inactive) | 11.5% (inactive) | 106 | 31.3% (inactive) | 105 | -0.493 (inactive) | -5.8e-05 (inactive) | 0.00636 (inactive) | 0.971% (inactive) | 21.8% (inactive)
22 | O=C(O)C1C2CCC(O2)C1C(=O)NCCC1=CCCCC1 (stereo not drawn) | 465 | 10.4% (inactive) | -18.3% (inactive) | 105 | -112% (inactive) | 117 | -0.331 (inactive) | -5.8e-05 (inactive) | 0.0055 (inactive) | 1.86% (inactive) | 13.6% (inactive)
23 | CCOc1ccc(-c2nc(C#N)c(NCc3ccc4c(c3)OCO4)o2)cc1 | 801 | 1.8% (inactive) | -13.1% (inactive) | 93.8 | -56.3% (inactive) | 120 | -0.581 (inactive) | -4.4e-05 (inactive) | 0.00619 (inactive) | -4.94% (inactive) | -18.3% (inactive)
24 | O=C(CSc1nnnn1C1CCCCC1)N1CCc2ccccc21 | 348 | 0.8% (inactive) | -13.7% (inactive) | 101 | 1.9% (inactive) | 120 | -0.566 (inactive) | -4e-05 (inactive) | 0.00388 (inactive) | 9.99% (inactive) | -10% (inactive)
25 | CCOC(=O)c1[nH]c(C)c(C(=O)NCC2CCCO2)c1C (stereo not drawn) | 390 | 2.8% (inactive) | 5.8% (inactive) | 103 | -13.6% (inactive) | 86.3 | -0.608 (inactive) | -7.6e-06 (inactive) | 0.00577 (inactive) | 8.72% (inactive) | 14.8% (inactive)
26 | Cc1cc(C(=O)CSc2nc3ccccc3[nH]2)c(C)n1C | 659 | 5.3% (inactive) | 7.6% (inactive) | 113 | -82.7% (inactive) | 123 | -0.59 (inactive) | -5.2e-05 (inactive) | 0.00445 (inactive) | -46.8% (inactive) | -155% (inactive)
27 | [N-]=[N+]=CC(=O)CC(c1ccccc1)N1C(=O)c2ccccc2C1=O (stereo not drawn) | 229 | 0.5% (inactive) | 10.4% (inactive) | 58.6 | -39.5% (inactive) | 115 | -0.609 (inactive) | -2.1e-05 (inactive) | 0.00641 (inactive) | -5% (inactive) | -29.5% (inactive)
28 | COC(=O)c1cccc(NC(=O)CSc2nnc(COc3ccc(C#N)cc3)n2-c2ccccc2)c1 | 599 | 3.7% (inactive) | -5.1% (inactive) | 91.2 | -64.7% (inactive) | 120 | -0.586 (inactive) | 4.9e-05 (inactive) | 0.00802 (inactive) | -22% (inactive) | -18.5% (inactive)
